Hits are enriched below; roughly 19% of the tested compounds scored in any of these assays.
CHX counter = counter-screen for Shiga toxin inhibitors: cycloheximide protein synthesis inhibition; cell reporter, cycloheximide protein synthesis inhibition counterscreen; actives 12% (n = 300,000); AID 2314; max response, %; in the data active = max response mostly above about 13%, no sharp cut-off; inactive = mostly below about 14%; also: read at 38.3 µM for the half of the compounds with a filed dose
Shiga toxin inh = inhibitors of Shiga toxin in Vero cells; Vero cells, Shiga toxin protein synthesis inhibition reporter; inhibition, % at 38.7 µM; actives 9.2% (n = 290,000); in the data active = inhibition mostly above about 28%, no sharp cut-off; inactive = mostly below about 43%
Pf growth 48h = P. falciparum growth inhibition at 48 hours (one generation). P. falciparum luciferase growth in erythrocytes, 48 h. Potency, µM (doses to about 28.7 µM), most hits filed as inhibitors. actives 5.9% (n = 310,000). AID 504832
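Luciferase-expressing P. falciparum in infected erythrocytes (2% hematocrit, 0.1% parasitemia final) in RPMI 1640/0.5% Albumax were exposed to compound for 48 hours at 37 C, 5% CO2; growth read as luminescence.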
MARV entry inh = inhibitors of Marburg virus binding or cell entry | Marburg virus pseudotyped entry inhibition, cell reporter | Potency, µM (doses to about 37.8 µM), usual class: inhibitors | actives 1.8% (n = 300,000) | AID 540276; calls by dose curve; tested in HEK293 cells
Pf growth 96h = P. falciparum growth inhibition at 96 hours; P. falciparum luciferase reporter growth, 96 h; Potency, µM (titrated, usually from 28.7 µM), actives largely listed as inhibitors; actives 6.9% (n = 320,000)
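96 h incubation, 37 C, 5% CO2, of luciferase-reporter P. falciparum-infected RBCs (2% hematocrit, 0.05% parasitemia final) with test compounds; endpoint luminescence.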
Lassa entry inh = blocks Lassa virus binding to or entry into cells; Lassa virus pseudotype entry inhibition, cell reporter; Potency, µM (highest dose often 37.9 µM), usual class: inhibitors; actives 1.2% (n = 300,000); calls by dose curve; tested in HEK293 cells; also: nearly all actives have a fitted effect of over 50% in size
Of the large screens only hits and unclear results are named; the others gave an inactive call; ! = a repeat was not active. Unless noted, calls follow the shape of the dose curve; as a rule, active = well fitted inhibition curve with a large enough effect; inconclusive = small, poorly fitted or top-dose-only effect, or another doubt; inactive = no such curve, though single readings can be large or run the other way.

Fc1ccc(NC(=S)NC2CC3CCC(C2)N3Cc2ccco2)cc1 (configuration not stated)	none
CC1CCc2nc3sc4c(c3c(N)c2C1)CCCC4 (configuration not stated)	CHX counter 33, Shiga toxin inh 56, MARV entry inh inconclusive
Cc1cc(C(=O)CSc2nncn2C)c(C)n1-c1ccccc1	CHX counter 34.1, Shiga toxin inh 58.5, MARV entry inh inconclusive, Lassa entry inh inconclusive
CC(=O)Nc1ccc(-c2cc(-c3ccc(NC(C)=O)cc3)nc(-c3ccccc3)n2)cc1	Pf growth 96h inconclusive
O=c1[nH]c(C2CCCN(S(=O)(=O)c3ccccc3)C2)nc2c1nnn2Cc1ccccc1 (configuration not stated)	Pf growth 48h 10µM, Lassa entry inh inconclusive
COc1ccccc1Nc1nc(N)nc(CN2CCN(c3ccccc3)CC2)n1	none (no result: Pf growth 96h)
NC(=O)c1cccnc1Nc1cccc([N+](=O)[O-])c1	CHX counter 48, Shiga toxin inh 84, MARV entry inh inconclusive, Lassa entry inh inconclusive
CCCCn1c(SCC(=O)O)nc2ccccc21	none
CC(/C=N/NC(=O)c1ccncc1)=C\c1ccc(C(C)C)cc1	CHX counter 52, Shiga toxin inh 128, Pf growth 48h 4.7µM, Pf growth 96h 5.2µM
O=C1N(c2ccccc2)C2CS(=O)(=O)CC2N1c1ccc(Br)cc1 (configuration not stated)	none
CCOc1ccc(C2C(C(=O)c3ccco3)=C(O)C(=O)N2CCN2CCOCC2)cc1OCC (configuration not stated)	none (no result: MARV entry inh, Lassa entry inh)
CC(C)(C)C(=O)COC(=O)c1cccc(NC(=O)c2ccco2)c1	CHX counter 27
CCOc1ccc(C2C(C(=O)c3ccco3)=C(O)C(=O)N2CCCn2ccnc2)cc1 (configuration not stated)	CHX counter 33, Shiga toxin inh active (no result: Pf growth 96h)
COC(=O)c1ccccc1NC(=O)Nc1ccc(Br)cn1	none
O=C(N/N=C/c1cc(Br)c(O)c(Br)c1)c1cccnc1	none
COc1ccccc1/C=N/Nc1nncc2ccccc12	CHX counter 46, Shiga toxin inh active, MARV entry inh inconclusive
CCNC(=O)c1sc2cc(C)ccc2c1Cl	CHX counter 25, Shiga toxin inh 39, Pf growth 96h 13µM
CC(C)Cn1c(SCC(=O)Nc2cccc(S(N)(=O)=O)c2)nc2ccccc2c1=O	Pf growth 48h inconclusive, Pf growth 96h inconclusive
CCOc1ccc(N2CC(C(=O)Nc3nnc(Cc4ccc(OC)c(OC)c4)s3)CC2=O)cc1 (configuration not stated)	Pf growth 48h inconclusive
COc1ccccc1-c1nnc(NC(=O)c2ccc(S(=O)(=O)N(C)Cc3ccccc3)cc2)o1	MARV entry inh inconclusive, Pf growth 96h 10µM, Lassa entry inh inconclusive
Cc1ccnc(SCC(=O)NC2CC2)n1	none
O=C1CCCCC1Nc1ccc2ccccc2c1 (configuration not stated)	MARV entry inh 3.55µM, Lassa entry inh inconclusive (no result: CHX counter, Shiga toxin inh, Pf growth 48h, Pf growth 96h)
Cc1ccc(C(=O)C2=C(O)C(=O)N(Cc3ccco3)C2c2ccc(N(C)C)cc2)o1 (configuration not stated)	Pf growth 48h inconclusive, Pf growth 96h 12µM (no result: MARV entry inh, Lassa entry inh)
Cc1cc(C)nc(N2CCC(C(=O)NCc3ccco3)CC2)n1	none
Cc1c(C)n(Cc2ccccc2)c2ncnc(NCCCN(C)C)c12	none (no result: MARV entry inh, Lassa entry inh)
COc1ccc(C=O)cc1OS(=O)(=O)c1ccc(NC(C)=O)cc1	Pf growth 48h inconclusive, Pf growth 96h inconclusive, Lassa entry inh inconclusive
Cc1cc(=O)oc2c(C)c(OC(C)C(=O)NC(Cc3c[nH]c4ccc(O)cc34)C(=O)O)ccc12 (configuration not stated)	none (no result: MARV entry inh, Lassa entry inh)
CCN(CC)CCOc1ccc(Br)cc1	Pf growth 96h 2.6µM
Cc1ccc(N2C(=O)C3C(C(=O)c4ccccc4)=NN(c4ccccc4)C3C2=O)cc1 (configuration not stated)	none
O=C(NCCCl)NNc1c(Cl)cc(Cl)cc1Cl	MARV entry inh inconclusive, Pf growth 96h inconclusive
COc1cc2c(cc1OC)/C(=C/C(=O)c1ccccc1F)NCC2	none
Cc1cc(N2CCN(C3CCCCC3)CC2)nc2cccc(O)c12	Pf growth 48h 2.9µM, Pf growth 96h inconclusive (no result: MARV entry inh, Lassa entry inh)
O=C(Nc1ccc2c(c1)OCO2)C1CCCCC1	CHX counter 33, Shiga toxin inh 38, Pf growth 96h inconclusive (no result: MARV entry inh, Lassa entry inh)
O=[N+]([O-])C1C(c2ccccc2)=NOC1c1ccccc1O (configuration not stated)	CHX counter 24, Shiga toxin inh 25, Pf growth 96h inconclusive (no result: MARV entry inh, Lassa entry inh)
CC(O)[C@@H]1NC(=O)[C@H](CCCN)NC(=O)[C@@H](Cc2c[nH]c3ccccc23)NC(=O)[C@H](Cc2ccc(O)cc2)NC(=O)[C@@H](NC(=O)[C@H](N)Cc2ccccc2)CSSC(C)(C)C(C(=O)N[C@H](C(N)=O)[C@@H](C)O)NC1=O (some centres not stated)	none (no result: Pf growth 48h, MARV entry inh, Pf growth 96h, Lassa entry inh)
COc1ccc(Cc2c(O)[nH]c(=S)[nH]c2=O)cc1	Pf growth 96h 0.37µM
CCOC(=O)CSc1nnc(NC(=O)c2ccc3c(c2)OCO3)s1	MARV entry inh inconclusive, Lassa entry inh inconclusive
COc1ccccc1/C=N/Nc1cc(N(C)C)nc(N(C)C)n1	Pf growth 48h inconclusive, Pf growth 96h inconclusive
CCSc1nc(-c2ccccc2)c(-c2ccccc2)n1CC(O)CO (configuration not stated)	Pf growth 48h inconclusive, Pf growth 96h inconclusive (no result: MARV entry inh, Lassa entry inh)
CCc1cc(C(=O)c2ccc(OC)cc2)c(NC(=O)CN2CCCC2)s1	Pf growth 48h inconclusive, Pf growth 96h inconclusive (no result: MARV entry inh, Lassa entry inh)
CCCc1cc(=O)[nH]c(SCC(=O)c2cc(C)n(CC(F)(F)F)c2C)n1	none (no result: Lassa entry inh)
CCc1cc(C(=O)c2ccc(OC)cc2)c(NC(=O)CN2CCCCC2)s1	Pf growth 48h 3.7µM, Pf growth 96h 3.7µM (no result: MARV entry inh, Lassa entry inh)
COc1ccc(N(CC(=O)Nc2ccc(C)c(C)c2)S(=O)(=O)c2c(C)n[nH]c2C)cc1	Pf growth 48h inconclusive, Pf growth 96h inconclusive
O=C(c1ccc2nc(Cc3ccccc3F)oc2c1)N1CCCC1	CHX counter 41, Shiga toxin inh 87, MARV entry inh inconclusive, Lassa entry inh 6.3µM
Cc1ccc(C)c(NC(=O)C2C3CCCC2C3c2ccccc2)c1 (configuration not stated)	MARV entry inh inconclusive, Pf growth 96h 12µM
CCOC(=O)C1C(C#N)=C(N)OC(C)=C1c1ccncc1 (configuration not stated)	none
COc1ccc(Nc2ncnc3c2c(C)c(C)n3CCCN(C)C)cc1	CHX counter 47, Shiga toxin inh 70, MARV entry inh inconclusive

High-throughput results (PubChem)
